# GLP1R inv ag = inverse agonists of human GLP-1 receptor; P43220; HEK293 GLP-1R CRE-luciferase, luminescence, 24 h; GLP-1R form is constitutively active; Potency, µM (top dose mostly 38.3 µM), for inactives: at the top dose activity change, negative = inhibition, most hits filed as inhibitors; hit rate 1.6% among 410,000; AID 624417; further: on the % scale 0 is the no-effect control and ±100 the full control effect; nearly all actives have a fitted effect of over 55% in size
# Target sequence (P43220 whole entry, looked up): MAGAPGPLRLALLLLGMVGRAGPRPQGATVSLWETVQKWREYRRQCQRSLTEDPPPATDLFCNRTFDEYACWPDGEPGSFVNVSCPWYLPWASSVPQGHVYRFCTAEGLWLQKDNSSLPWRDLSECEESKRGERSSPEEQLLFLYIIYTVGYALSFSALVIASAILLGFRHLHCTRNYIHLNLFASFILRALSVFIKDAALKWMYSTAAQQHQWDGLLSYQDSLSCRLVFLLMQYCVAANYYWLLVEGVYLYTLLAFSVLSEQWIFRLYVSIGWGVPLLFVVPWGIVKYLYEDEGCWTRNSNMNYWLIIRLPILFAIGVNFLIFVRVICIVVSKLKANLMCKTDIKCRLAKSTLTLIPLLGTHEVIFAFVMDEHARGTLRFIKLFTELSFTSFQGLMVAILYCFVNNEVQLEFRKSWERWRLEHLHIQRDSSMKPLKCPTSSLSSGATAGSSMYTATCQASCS
#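 qHTS in 1536-well format: reporter HEK293 cells expressing constitutive GLP-1R activity in DMEM + 10% Nu serum, 24 hr with compounds at 37 deg C, luminescence read after 12 min with detection reagent.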
# PTHR1 agonist = agonists of human PTHR1 parathyroid hormone receptor; AID 743266; Q03431; Potency, µM (top dose mostly 115 µM), for inactives: at the top dose activation, most hits filed as activators; hit rate 0.075% among 410,000; HEK293 GP2 PTHR1 cells, GloSensor cAMP luminescence, 1 h; further: nearly all actives have a fitted effect of over 55% in size
#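 HEK-293-derived GP2 cells expressing PTHR1 and a GloSensor cAMP reporter, 3,000/well, plated overnight, given luciferin plus IBMX (each 0.5 mM as added) for 1 h at 37 °C, then compound for 1 h at 37 °C. Luminescence was read after 15 min at room temperature.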
# HEK293 tox = cytotoxicity in counter-screen for GLP-1R inverse agonists | AID 624418 | hit rate 0.13% among 410,000 | Potency, µM (doses to about 38.3 µM), inactives show at the top dose activity change, negative = inhibition, hits mostly inhibitors | HEK293 cAMP-luciferase reporter cells, luminescence, 24 h;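 further: loss of luciferase light is scored as toxicity; on the % scale 0 is the no-effect control and ±100 the full control effect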
#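 Seeding density was 200 cells/uL; after overnight-length (12 h) culture, 23 nL compounds went on for 24 h at 37 °C. Readout used a luciferase detection reagent, luminescence taken after 12 min at room temperature.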
# GLP-1R agonist = GLP-1 receptor (human) agonism; hit rate 0.007% among 380,000; P43220; AID 624172; Potency, µM (doses to about 45.6 µM), inactives show at the top dose activation, usual class: activators; HEK293 GLP-1R CRE-luciferase, luminescence, 4-6 h; cells express a hypersensitive GLP-1R form; further: % of control where 0% means no effect
# Numbers without * were called inactive; i = inactive; ? = inconclusive; nt = not tested or not shown; [ ] = another dose, or the depositor's remark. Rows were chosen to be rich in hits. Some 1.7% of all compounds tested hit in one or more screens of this group. The call rests on the fitted dose curve; in most records, active means well fitted curve in the direction sought with a large enough effect; inconclusive means small, poorly fitted or top-dose-only effect, or another doubt; inactive means no such curve, though single readings can be large; an effect the other way counts as inactive or inconclusive. Potency means the concentration at half of the fitted maximal effect.
SMILES,GLP1R inv ag,PTHR1 agonist,HEK293 tox,GLP-1R agonist
Clc1cc2cccnc2c2ncccc12,4.47µM*,-91.6%,?,-2.0%
Cc1ccc(C2=NN(C(=O)c3cccs3)C(c3ccccc3O)C2)cc1 (stereo not given),9.5%,-60.7%,-16.1%,-8.8%
CC(C)C[C@H](NC(=O)c1[nH]cnc1C(=O)N[C@@H](Cc1ccccc1)C(=O)OC(C)(C)C)C(=O)OC(C)(C)C,10µM*,-42.9%,-24.9%,1.8%
COc1cc(C(=O)NCC(c2ccc3c(c2)OCO3)N2CCOCC2)cc(OC)c1OC (stereo not given),5.6%,-21.2%,1.5%,nt
CC/C=C(\C(=O)N[C@H]1C(=O)N2C(C(=O)OCOC(=O)C(C)(C)C)=C(COC(N)=O)CS[C@H]12)c1csc(N)n1,nt,nt,nt,-0.3%
Cc1ccc(-c2noc(-c3ccccc3NC(=O)C3CC(=O)N(c4ccc(C)cc4)C3)n2)cc1 (stereo not given),11.8%,-11.2%,17.7%,nt
CCN(CC)c1ccc(S(=O)(=O)Nc2cc(Cl)ccc2Cl)cc1NC(=S)NC(=O)C1CCCC1,5.01µM*,i,-9.8%,-16.4%
O=C(CCN1C(=O)NC2(CCCC2)C1=O)Nc1ccc(Sc2ccc(Br)cc2)cc1,11.2µM*,-44.4%,-1.9%,3.5%
CCc1ccccc1NNC(=O)c1snnc1C,10µM*,i,?,10.5%
CCOc1cccc2sc(N(CCCN(C)C)C(=O)c3ccc(S(=O)(=O)N(CC)Cc4ccccc4)cc3)nc12,3.98µM*,-24.3%,?,-1.6%
COc1cccc(NC(=O)CN(C)C(=O)c2ccccc2OCc2c(C)noc2C)c1,0.9%,-66.8%,-8.9%,8.5%
Cc1ccc(/C=N\Nc2nc3ccc(Cl)cc3[nH]2)o1,5.01µM*,i,-28.0%,-12.8%
CCN(c1ccccc1)S(=O)(=O)c1ccc(Cl)c(NC(=O)CN(C)Cc2cccc(F)c2)c1,5.01µM*,-18.3%,4.9%,13.2%
Cc1ccc(S(=O)(=O)NCCc2cn3c(C)csc3n2)cc1,10.6%,-0.8%,1.2%,nt
O=[N+]([O-])c1ccc(NN=Cc2cc(Br)ccc2O)nc1,2.82µM*,-22.5%,?,10.9%
Cc1cc(C(=O)N/N=C/c2ccc(OCc3ccccc3)cc2)c(C)o1,11.2µM*,-12.3%,-20.6%,14.9%
CCC(=O)N(Cc1cc2cc(C)c(C)cc2[nH]c1=O)C1CCCCC1,10µM*,-63.0%[57.5 µM],-28.8%,-3.1%
Cc1ccc(-c2cc(=O)c3cc(F)ccc3[nH]2)cc1,-16.0%,-35.9%,-0.3%,0.6%
COc1cc(NC(=O)c2ccccc2)c(OC)cc1NC(=O)CN1CCOCC1,25.1%,-13.8%[57.5 µM],-14.7%,6.8%
O=C(OCc1nnc(-c2ccccc2)o1)c1cn(-c2ccccc2)nc1-c1ccccc1,12.6µM*,-19.5%,6.8%,-0.9%
c1ccc(C(c2ccccc2)N2CCN(Cc3nnnn3C3CCCC3)CC2)cc1,7.94µM*,i,-8.4%,-26.7%
COc1cc(C)c(Cl)c(C)c1S(=O)(=O)NC1CC(C)(C)NC(C)(C)C1,5.62µM*,-20.6%,2.2%,-2.3%
Cc1ccc(CN2CCc3c(OCc4ccc(F)cc4)cccc3C2=O)cc1,4.47µM*,-35.8%,12.1%,13.3%
COc1ccccc1CNC(=O)CCS(=O)(=O)c1ccc2c(c1)oc(=O)n2C,-4.1%,i,-13.4%,nt
COc1cc(NC(=O)CN(C)S(=O)(=O)c2ccc3[nH]c4c(c3c2)CCCC4)cc(OC)c1OC,?,-28.6%,-11.1%,nt
SMILES,GLP1R inv ag,PTHR1 agonist,HEK293 tox,GLP-1R agonist
CCc1cccc(NS(=O)(=O)c2ccc3c(c2)NC(=O)C(C)S3)c1 (stereo not given),11.2µM*,-27.8%,1.1%,11.0%
COc1ccc(CC(=O)N(Cc2nc(-c3ccc(C)cc3)no2)C(C)C)cc1,?,-23.0%,-0.2%,3.7%
O=C(c1ccccc1)N1N=C(c2ccccc2)CC1c1ccccc1O (stereo not given),11.2µM*,-4.4%,-29.2%,7.2%
CCN1CCN(C(c2cccnc2)c2c(NC(=O)c3ccco3)sc(C)c2C)CC1 (stereo not given),?,i,-11.3%,2.4%
CCN1CCN(c2cc(C)c3cc(NC(=S)NCCN(C)C)ccc3n2)CC1,3.55µM*,i,?,-3.4%
C=CCN(c1ccccc1)S(=O)(=O)c1ccc2c(c1)NC(=O)C(C)C(=O)N2 (stereo not given),4.7%,-42.9%,2.5%,-3.3%
CCOC(=O)c1ccccc1NC(=O)COc1ccccc1-c1nnc(-c2ccccc2)o1,?,-10.5%,-1.0%,nt
CCOC(=O)N1CCN(C(=O)C[C@@H]2C[C@@]3(C(=O)OC)CCCCC=C3N(Cc3ccc(Cl)cc3Cl)C2=O)CC1,11.2µM*,-1.9%,-13.6%,-1.9%
CCC(NC(=O)CNC(=O)c1ccc2c(c1)OCO2)c1ccc(Br)cc1 (stereo not given),12.6µM*,-21.4%,0.3%,-10.6%
O=C(NC1CC1)c1ccc(CS(=O)c2ccccc2)o1 (stereo not given),8.4%,-1.8%,-11.2%,-3.8%
COC(=O)c1ccc(OCC2c3cc(OC)c(OC)cc3CCN2C(=O)c2cccc(C)c2)cc1 (stereo not given),?,-58.3%,-0.3%,17.5%
O=[N+]([O-])c1ccc(S(=O)(=O)N2CCn3cccc3C2c2ccc(Br)cc2)cc1 (stereo not given),?,i,-0.1%,nt
CC/C(=N\NC(=O)c1nnn(-c2nonc2N)c1-c1cccs1)c1ccccc1,7.94µM*,i,3.8%,7.1%
O=C(NCC(c1ccco1)N1CCCC1)c1ccc(Cl)cc1 (stereo not given),?,i,-10.5%,-8.8%
COc1ccccc1C(=O)Nc1ccc2c(c1)nc(CCNC(C)=O)n2C,5.2%,-0.3%[57.5 µM],-13.4%,-5.8%
O=C(O)c1cccc(N(CCO)CCO)c1,0.1%,-57.6%,-4.6%,5.1%
O=C(CSc1n[nH]c(-c2ccccn2)n1)Nc1ccccc1F,11.2µM*,13.1%,?,6.7%
CCCCN(C)CCNC(=S)Nc1ccc2nc(N3CCN(CC)CC3)cc(C)c2c1,1.12µM*,24.2%,5.01µM*,11.3%
COc1ccc(N(CC(=O)NC2CC3CCC2C3)S(=O)(=O)c2ccc(C)cc2)cc1OC (stereo not given),15.0%,-9.7%,-1.9%,7.8%
COc1ccccc1CNc1ncnc2c1nnn2C,13.9%,i,5.8%,nt
COc1cccc(/C=C2\SC(=S)N(CCCC(=O)N3CCCCC3)C2=O)c1,?,-23.4%,5.4%,-4.5%
CCc1nc2ccc(C(=O)NCCc3c[nH]c4ccccc34)cn2c1N(C=O)CCC(C)C,5.62µM*,-20.6%,?,-0.1%
Cc1cc(Cl)ccc1OCC(=O)N1CCCN(C(=O)COc2ccc(Cl)cc2C)CC1,?,-32.6%,-23.8%,-15.8%
Cc1cc(N2CCC(C(=O)Nc3ccc(F)cc3)CC2)nc(-c2ccccc2)n1,10µM*,-25.1%,-23.4%,-10.6%
COc1ccccc1NC(=O)C1=C(C)Nc2nc3ccccc3n2C1c1ccccc1Cl (stereo not given),9.5%,-14.2%,3.9%,1.1%
CCc1ccc(C2CC(=O)Nc3c2c(=O)n(C)c2ncnn32)cc1 (stereo not given),14.3%,-18.0%,4.8%,-7.2%
CCOC(=O)c1cc(-c2ccccc2)n(-c2cccc(C(=O)Nc3cccc(F)c3)c2)c1C,?,-12.6%,-19.4%,nt
